VACV mCherry inh = inhibitors of vaccinia virus infection (mCherry reporter signal) | Vaccinia virus mCherry reporter infection, fluorescence | 310,000 compounds, 0.63% hits | Potency, µM (highest dose often 36.5 µM), most hits filed as inhibitors; calls by dose curve; tested in A549 cells; further: nearly all actives have a fitted effect of over 35% in size
HCMV inh = inhibitors of human cytomegalovirus; HFF cells, HCMV-luciferase reporter, 72 h; active compounds read low; activity change, negative = inhibition, % at 57.5 µM; 410,000 compounds, 4.5% hits; in the data active means activity change below about -60%; inconclusive means no clear call, values can overlap the other calls; inactive means above about -39%
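Luciferase read-out from HCMV-luciferase-infected HFFs (MOI 1 PFU/cell) 72 h post infection at 37C; compounds added after 16 h cell attachment; activity normalized between buffer-only basal and Salinomycin (10uM) inhibitor controls.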
HCV inhibitor = blocks hepatitis C virus | 340,000 compounds, 3.4% hits | Potency, µM (top dose mostly 41.8 µM), hits mostly inhibitors | Huh7.5.1 HCVcc-Cre infection, luciferase reporter, 44 h; active means well fitted inhibition curve with a large enough effect; inconclusive means small, poorly fitted or top-dose-only effect, or another doubt; inactive means no such curve, though single readings can be large or run the other way
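Cells (1,000/well) were plated 4 h before compound, then infected with HCVcc-Cre virus (~0.5 moi). After 44 h further culture, infection was read as luciferase luminescence following a 15 min substrate incubation at room temperature.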
FMDV inh = blocks foot and mouth disease virus | FMDV antiviral cell-based qHTS | AID 1159524 | 410,000 compounds, 1.2% hits | Potency, µM (series often up to 57.9 µM), usual class: inhibitors; calls by dose curve; tested in HEK293T cells; further: read-out not given here; nearly all actives have a fitted effect of over 45% in size
VACV Venus inh = vaccinia inhibition (Venus reporter) | Vaccinia virus Venus reporter expression, fluorescence | AID 720580 | Potency, µM (top dose mostly 36.5 µM), most hits filed as inhibitors | 330,000 compounds, 0.46% hits; calls by dose curve; tested in A549 cells; further: nearly all actives have a fitted effect of over 30% in size
Each line names hits and unclear results; the compound was inactive in the other large screens; ! = repeats disagree. Shown are actives, neighbours in structure and some others; about 7.3% of the full set was active somewhere.

CC1Cc2ccccc2N1c1ncnc(N)c1[N+](=O)[O-] (configuration not stated)	HCMV inh -101, FMDV inh inconclusive (no result: VACV mCherry inh, VACV Venus inh)
O=C(NCc1cccnc1)c1cccc(S(=O)(=O)N2CCCCC2)c1	HCMV inh -80.8
CC(CNC(=O)CCCn1c(=O)c2cccn2c2ccc(F)cc21)c1ccccc1 (configuration not stated)	none (no result: HCV inhibitor)
CCSc1nnc(NC(=O)C(C)Sc2nc3ccccc3[nH]2)s1 (configuration not stated)	HCMV inh -103.2
CCCCCn1c(N2CCC(C(N)=O)CC2)nc2c1c(=O)[nH]c(=O)n2C	none
CN(CCOc1ccccc1)C(=O)c1cc(S(=O)(=O)N2CCOCC2)c(Cl)cc1Cl	FMDV inh inconclusive (no result: HCV inhibitor)
CC1CCCCN1c1ncnc(N)c1[N+](=O)[O-] (configuration not stated)	HCMV inh -77
Cc1cc(NC(=O)Cc2cc(F)cc(F)c2)no1	none (no result: VACV mCherry inh, HCMV inh, VACV Venus inh)
COc1ccc(NC(=O)c2cccc(NC(=O)c3ccccc3)c2)c(OC)c1	none
Cc1ccc(SCCNC(=O)c2ccc(C)c(S(=O)(=O)Nc3cccc(C)c3)c2)cc1	HCMV inh -69.7 (no result: FMDV inh)
Cc1cccc(OCC(=O)Nc2nnn(C)n2)c1C	HCMV inh -101.9
CC(=O)Nc1ccc(C23CC4CC(CC(C4)C2)C3)cc1	none (no result: VACV mCherry inh, VACV Venus inh)
CCOC(=O)C(NC(=O)CC(C)C)(Nc1sc(C)c(CC)c1C#N)C(F)(F)F (configuration not stated)	none
Cc1cccc(C)c1NC(=O)N1CCN(c2nc3ccccc3s2)CC1	HCMV inh -70, HCV inhibitor inconclusive (no result: VACV mCherry inh, VACV Venus inh)
Cc1nc2ccc(NC(=O)c3ccc(Cl)c(NC(=O)c4cccs4)c3)cc2s1	HCV inhibitor 10µM (no result: VACV mCherry inh)
CC(=O)Nc1cccc(OCCCNC(=O)c2ccc(C(C)(C)C)cc2)c1	HCV inhibitor 10µM (no result: VACV mCherry inh, VACV Venus inh)
COC(=O)c1cc2oc3ccccc3c2n1CC(=O)Nc1cc(OC)cc(OC)c1	HCMV inh inconclusive (no result: HCV inhibitor)
Cc1c(C(=O)Nc2ccc(-c3nnc4n3CCCCC4)cc2)oc2c1ccc1ccccc12	VACV mCherry inh 14µM, HCMV inh inconclusive, FMDV inh inconclusive, VACV Venus inh inconclusive
CCCc1cc(C(=O)Nc2ccccc2C(=O)OC)no1	HCV inhibitor 10µM
COc1c2c(cc3oc(=O)ccc13)OC(C)(C)C=C2	HCV inhibitor inconclusive
Cc1cc(C)cc(C(O)c2ncc(-c3cccc(F)c3)[nH]2)c1 (configuration not stated)	none (no result: HCV inhibitor)
COc1cc(CNCCCN2CCOCC2)c(Br)cc1OCC(=O)Nc1ccccc1C	HCV inhibitor 1.6µM
COc1ccc(NC(=S)Nc2ncccc2C)cc1OC	none
O=C(COC(=O)c1ccc2[nH]c3c(c2c1)CCCC3)Nc1ccccc1	HCV inhibitor 12.6µM
Cc1cccc(CNC(=O)CN2C(=O)CSc3c2c(C)nn3-c2ccccc2)c1	none (no result: HCV inhibitor)
Cc1ccc2oc(-c3cccc(N)c3)nc2c1	none
COC(=O)[C@@H]1[C@@H](CO)[C@@H]2Cn3c(ccc(Br)c3=O)[C@H]1N2Cc1cc(F)ccc1F	none (no result: VACV mCherry inh, HCV inhibitor, FMDV inh, VACV Venus inh)
CCOC1=NN(c2ncc(C(F)(F)F)cc2Cl)C(=O)/C1=C/N(C)C	none
CCc1ccc(-n2c(=O)c3c4c(sc3n(Cc3cc(=O)n5c(C)cccc5n3)c2=O)CCC4)cc1	none (no result: HCV inhibitor)
CNS(=O)(=O)c1ccc2nc(NC(=O)/C=C/c3ccco3)sc2c1	VACV mCherry inh 6.31µM, HCV inhibitor inconclusive, VACV Venus inh inconclusive
Cc1ccc(N(C(=O)c2csnn2)C(C(=O)NC2CCCCC2)c2cccnc2)c(C)c1 (configuration not stated)	none
COCCN1CCN(C(=O)C2CCC(=O)N(CCc3ccc(Cl)cc3)C2)CC1 (configuration not stated)	none (no result: HCV inhibitor)
CC1CCN(S(=O)(=O)c2cnc(Cl)c(Br)c2)CC1	none
CC(C)N1CCCC(C)(C(=O)Nc2nc3ccccc3n2C)C1 (configuration not stated)	none (no result: HCV inhibitor)
Nc1ccc(N2CCCCC2)cc1N1CCCCC1	HCMV inh -68.9, HCV inhibitor inconclusive, FMDV inh inconclusive, VACV Venus inh inconclusive (no result: VACV mCherry inh)
O=C(NCC1CC1)c1cnc(N2CCN(Cc3cccc(F)c3)C2=O)s1	HCMV inh -98.7 (no result: VACV mCherry inh, HCV inhibitor, FMDV inh, VACV Venus inh)
COc1ccc2c(c1)-c1c(sn(-c3ccc(OC)c(OC)c3)c1=S)C(C)(C)N2	HCV inhibitor 2.5µM
COc1cccc(OC)c1-c1cc(CCCc2cc(-c3c(OC)cccc3OC)nc3ccccc23)c2ccccc2n1	VACV mCherry inh 10µM, VACV Venus inh inconclusive (no result: HCMV inh, HCV inhibitor, FMDV inh)
C/C(=N\NC1=NCCN1)c1ccc(N)c([N+](=O)[O-])c1	HCV inhibitor inconclusive
COc1ccc(N(CC(=O)Nc2cc(C)on2)S(=O)(=O)c2cc(C)ccc2C)cc1	HCMV inh -91 (no result: VACV mCherry inh, VACV Venus inh)
CCOc1ccc(CCNC(=O)c2ccc3nc(N4CCOCC4)sc3c2)cc1OCC	HCMV inh inconclusive, HCV inhibitor inconclusive, FMDV inh 14.1µM
COC(=O)C1=C(C)NC(C)=C([N+](=O)[O-])[C@H]1c1ccccc1C(F)(F)F	none (no result: HCMV inh, HCV inhibitor)
CCCCNc1nc(=S)n(-c2ccccc2)c(C)c1C(C)=O	HCMV inh -99, HCV inhibitor inconclusive, VACV Venus inh inconclusive
COc1ccc(-c2nc(CCNC(=O)c3cccs3)cs2)cc1OC	HCMV inh -84.2, FMDV inh inconclusive (no result: HCV inhibitor)
Cn1cc(S(=O)(=O)c2cccc(Cl)c2)c(=O)c2cc(F)c(N3CCN(c4ccc(F)cc4)CC3)cc21	none (no result: HCV inhibitor)
CCCCOc1ccc(C(C)NC(=O)c2cccc(Nc3nc4ccccc4n4nnnc34)c2)cc1 (configuration not stated)	VACV mCherry inh inconclusive, HCMV inh -98, VACV Venus inh inconclusive (no result: HCV inhibitor)
COc1ccc(/C(C)=N/NC2=NCCN2)cc1Cl	none
COc1cc2c(cc1OC)C(CNC(=O)C=Cc1cc(OC)c(OC)c(OC)c1)C2 (configuration not stated)	none (no result: HCV inhibitor)
CCc1ccc(-c2cc(C)no2)cc1S(=O)(=O)N1CCN(c2ccc(OC)cc2)CC1	HCMV inh -67, HCV inhibitor inconclusive
C[C@@H](OC(=O)c1[nH]cnc1C(=O)NCc1ccc(CNC(=O)OC(C)(C)C)cc1)c1ccccc1	VACV mCherry inh inconclusive, HCV inhibitor inconclusive, FMDV inh 31.6µM, VACV Venus inh inconclusive
Cn1c(NC(=O)C[n+]2cc(-c3ccc(Cl)cc3)n3c2CCC3)cc(=O)n(C)c1=O	HCMV inh -77
COCCNC(=O)c1cccc(Nc2nc3ccccc3n3nnnc23)c1	none (no result: HCV inhibitor)
CCOC(=O)N1CCN(C(=O)c2ccc(-c3ccccc3OC)nc2N2CCC(N3CCCC(CO)C3)CC2)CC1 (configuration not stated)	none (no result: HCMV inh, HCV inhibitor)
COc1cc2ncc(S(=O)(=O)c3ccccc3)c(N3CCCC(C)C3)c2cc1OC (configuration not stated)	VACV mCherry inh inconclusive, HCV inhibitor 11.2µM, VACV Venus inh inconclusive

Assay outcomes (PubChem)
